Potency and affinity values are given separately. Unmarked numbers belong to inactive results. The source made the active and inactive calls.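 The calls were made as follows: active = a dose-response fit showing signal loss, with half-maximal concentration no higher than twice the top tested dose; inconclusive = flat fit between 30% and 70% signal loss, or poor fit; inactive = the rest.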

The test is described as follows: viability loss in HepG2 hepatoma cells – cell-based, cherry-picks, set 2, cytotoxicity control, dose response (AID 687002). The following applies: ATP luminescence (CellTiter-Glo), 48 h; series mostly up to 26 µM; activity change, negative = cytotoxicity: at the top concentration.
With `C[C@@H]1CN([C@@H](C)CO)C(=O)c2cccc(NC(=O)C3CC3)c2O[C@@H]1CN(C)C`, the “activity change, negative = cytotoxicity” value is -10.6%.
Still for that read-out and setting: to `C[C@H]1CCCCO[C@H](CN(C)C(=O)c2ccncc2)[C@@H](C)CN([C@@H](C)CO)C(=O)c2cc(NC(=O)Cc3ccccc3)ccc2O1` belongs 5.49%; to `O=C(O)C/C(=C\c1cccc(NC(=O)c2ccccc2Cl)c1)c1nc2ccccc2s1`, -5.72%; to `C[C@@H]1CN([C@@H](C)CO)C(=O)c2cccc(NC(=O)Nc3ccccc3)c2O[C@H]1CN(C)S(=O)(=O)c1cn(C)cn1`, 5.2%.
Still for that read-out and setting: as for `O=C(CN(c1ccccc1)S(=O)(=O)c1ccc(F)cc1)NC1CCS(=O)(=O)C1` (stereo unspecified), the figure is -11.1%.
On to `Cc1ccc(C)c(NC(=O)C2(C)CCCN2C(=O)C(C)C)c1` (stereo unspecified), for which the compound was classed as inactive.
As for `COc1ccc(CN(C)C[C@@H]2Oc3c(NC(=O)Nc4cccc5ccccc45)cccc3C(=O)N([C@@H](C)CO)C[C@@H]2C)cc1`, the “activity change, negative = cytotoxicity” value was 6.35%.
On the same count and under the same terms, to `C[C@H](CO)N1C[C@H](C)[C@H](CN(C)C(=O)Nc2cccc3ccccc23)Oc2ccc(NC(=O)Nc3ccccc3)cc2C1=O` belongs 4.88%.
Regarding `C[C@@H]1CCCCO[C@H](CN(C)C(=O)Nc2ccc(F)cc2)[C@H](C)CN([C@@H](C)CO)C(=O)c2cc(NS(=O)(=O)c3ccc(Cl)cc3)ccc2O1`, the “activity change, negative = cytotoxicity” value was 32.8%.
Turning to `CCS(CC)=NS(=O)(=O)c1ccc(NC(C)=O)cc1`, the “activity change, negative = cytotoxicity” value was 14.6%.
On the same count and under the same terms, as for `Cc1ccc(NC(=O)C2(C)CCN2C(=O)CC2CC2)cc1C` (stereo unspecified), the figure is 2.98% [at 42 µM].
Still for that read-out and setting: as for `CCNC(=O)Nc1ccc2c(c1)C(=O)N(C)[C@H]1CC[C@H](CC(=O)N[C@@H](C)c3ccccc3)O[C@H]1CO2`, the figure is 4.9%.
On the same count and under the same terms, to `Cc1noc(C)c1NC(=O)Nc1ccc2c(c1)C(=O)N(C)[C@H]1CC[C@H](CC(=O)N[C@H]3CCN(Cc4ccccc4)C3)O[C@H]1CO2` belongs 0.015% [at 23.5 µM]; to `C[C@H](CO)N1C[C@H](C)[C@H](CN(C)C(=O)c2ccccn2)Oc2ncc(-c3ccccc3)cc2C1=O`, 8.5%.
Consider `C[C@H]1CCCCO[C@@H](CN(C)C(=O)c2ccccc2)[C@@H](C)CN([C@@H](C)CO)C(=O)c2cc(NC(=O)c3ccncc3)ccc2O1`, for which the “activity change, negative = cytotoxicity” value was 14.4%.
Still for that read-out and setting: to `COc1ccc(NC(=O)Nc2ccc3c(c2)C(=O)N([C@@H](C)CO)C[C@@H](C)[C@H](CN(C)C(=O)Cc2ccccc2)OCCCC[C@H](C)O3)cc1` belongs 24.3%.
With `Cc1cc(C)c(NC(=O)C(C)N2CCCCCC2)c(C)c1` (stereo unspecified), the “activity change, negative = cytotoxicity” value is -5.33%.
Still for that read-out and setting: to `N#Cc1ccc(C23CC4(C2)[C@H](CN(Cc2ccc(-c5ccccc5)cc2)[C@@H]4c2ccccc2)C3c2ccc(C(F)(F)F)cc2)cc1` (stereo partly specified) belongs 0.033%.
Same read-out and setting: as for `C[C@@H]1CN([C@H](C)CO)C(=O)c2c(c3ccccc3n2C)-c2ccccc2CO[C@H]1CN(C)S(=O)(=O)c1cccs1`, the figure is 35.5%; as for `C[C@H]1CN([C@@H](C)CO)C(=O)Cc2cc(NC(=O)CCCCCC(=O)Nc3ccccc3N)ccc2O[C@H]1CN(C)C(=O)Nc1ccccc1`, -19.7%; as for `C[C@@H]1CCCCO[C@@H](CN(C)S(=O)(=O)c2cccs2)[C@H](C)CN([C@@H](C)CO)C(=O)c2cc(NC(=O)CCC(F)(F)F)ccc2O1`, 14.8%.
On the same count and under the same terms, as for `CCC(=O)N1[C@@H]2Cn3c(cccc3=O)[C@H]1[C@@H](C(=O)NCc1ccccc1)[C@@H]2CO`, the figure is 4.43% [at 23.5 µM]; as for `CCC(=O)N1C[C@H](O)COC[C@@H]2O[C@@H](CC(=O)NCc3ccccc3Cl)CC[C@H]21`, 5.25%; as for `COCC#Cc1cnc2c(c1)C(=O)N([C@H](C)CO)C[C@H](C)[C@H](CN(C)C(=O)C1CC1)O2`, -15.4%.
In the case of `O=C(C[C@H]1CC[C@H](NC(=O)Nc2ccc(C(F)(F)F)cc2)[C@H](CO)O1)NCc1cccc(F)c1`, the “activity change, negative = cytotoxicity” value was -11.1%.
Still for that read-out and setting: to `C[C@@H]1CCCCO[C@H](CN(C)Cc2ccncc2)[C@@H](C)CN([C@H](C)CO)C(=O)c2cc(N(C)C)ccc2O1` belongs 5.14%; to `Cc1noc(C)c1NC(=O)Nc1ccc2c(c1)C(=O)N([C@H](C)CO)C[C@@H](C)[C@H](CN(C)C(=O)Nc1ccc(F)cc1)OCCCC[C@@H](C)O2`, -11.5%.
On to `CC(C)NC(=O)Nc1cccc2c1O[C@H](CN(C)C)[C@H](C)CN([C@H](C)CO)C2=O`, for which the “activity change, negative = cytotoxicity” value is 1.41% [at 23.5 µM].
On the same count and under the same terms, to `CO[C@@H]1CC[C@@H]2CCOc3c(C#N)cccc3C(=O)N(C)C[C@H](c3ccccc3)CC(=O)N(C)C[C@@H]1O2` belongs -3.06%; to `O=C(C[C@@H]1CC[C@H]2[C@@H](COC[C@@H](O)CN2Cc2ccc(Cl)cc2)O1)NCc1cccc(F)c1`, 6.81%; to `C[C@@H]1CCCCO[C@@H](CN(C)Cc2ccncc2)[C@@H](C)CN([C@H](C)CO)C(=O)c2cc(NC(=O)c3ccncc3)ccc2O1`, -1.35%.

Values taken from PubChem BioAssay.
